Holding throughout (set-up): species or system human, MV4-11 + K-562 + COLO205 + SK-N-BE2 + OVCAR-8
One assay concerns CDKL5. The conditions noted are these: read-out: apparent Kd, n = 1.
Another assay concerns MAPK10. The conditions noted are these: read-out: apparent Kd; compound concentrations: 100 nM and 1000 nM (sheet 'Samples'), CATDS: 0.149195814483779; n = 1.
A further assay relates to MAPK14. The conditions noted are these: read-out: apparent Kd; compound concentrations: 100 nM and 1000 nM (sheet 'Samples'), CATDS: 0.62465881952288804; n = 1.
A further assay concerns MAPK9. The conditions noted are these: read-out: apparent Kd; compound concentrations: 100 nM and 1000 nM (sheet 'Samples'), CATDS: 0.14319279027503101; n = 1.
A further assay relates to MAPKAPK2. The conditions noted are these: read-out: apparent Kd; compound concentrations: 100 nM and 1000 nM (sheet 'Samples'), CATDS: 0.37042886154437599; n = 1.
For a further assay, the system named is MTHFD1. The conditions noted are these: read-out: apparent Kd; compound concentrations:100 nM and 1000 nM (sheet 'Samples'); n = 1.
In another assay the test system is PLK1. The conditions noted are these: read-out: apparent Kd; compound concentrations: 100 nM and 1000 nM (sheet 'Samples'), CATDS: 0.37737970121019898; n = 1.
The subject of the next assay is CDK6. The conditions noted are these: read-out: apparent Kd, n = 1.
The next assay concerns CLK1. The conditions noted are these: read-out: apparent Kd; compound concentrations:100 nM and 1000 nM (sheet 'Samples'); n = 1.
Another assay concerns CLK4. The conditions noted are these: read-out: apparent Kd; compound concentrations:100 nM and 1000 nM (sheet 'Samples'); n = 1.
A further assay relates to CSNK1A1. The conditions noted are these: read-out: apparent Kd; compound concentrations:100 nM and 1000 nM (sheet 'Samples'); n = 1.
In the next assay the test system is DYRK1A. The conditions noted are these: read-out: apparent Kd; compound concentrations:100 nM and 1000 nM (sheet 'Samples'); n = 1.
A further assay concerns MAP3K5. The conditions noted are these: read-out: apparent Kd; compound concentrations:100 nM and 1000 nM (sheet 'Samples'); n = 1.
The test system of the next assay is MAP3K6. The conditions noted are these: read-out: apparent Kd; compound concentrations:100 nM and 1000 nM (sheet 'Samples'); n = 1.
In a further assay the test system is NUAK1. The conditions noted are these: read-out: apparent Kd; compound concentrations:100 nM and 1000 nM (sheet 'Samples'); n = 1.
The test system of another assay is NUAK2. The conditions noted are these: read-out: apparent Kd; compound concentrations:100 nM and 1000 nM (sheet 'Samples'); n = 1.
The next assay has as its system PDGFRB. The conditions noted are these: read-out: apparent Kd; compound concentrations:100 nM and 1000 nM (sheet 'Samples'); n = 1.
The subject of a further assay is PI4KB. The conditions noted are these: read-out: apparent Kd; compound concentrations:100 nM and 1000 nM (sheet 'Samples'); n = 1.
Another assay has as its system PKN2. The conditions noted are these: read-out: apparent Kd; compound concentrations:100 nM and 1000 nM (sheet 'Samples'); n = 1.
A further assay has as its system PRKD2. The conditions noted are these: read-out: apparent Kd; compound concentrations:100 nM and 1000 nM (sheet 'Samples'); n = 1.
The test system of a further assay is PRKD3. The conditions noted are these: read-out: apparent Kd; compound concentrations:100 nM and 1000 nM (sheet 'Samples'); n = 1.
The subject of another assay is RPS6KA1. The conditions noted are these: read-out: apparent Kd; compound concentrations:100 nM and 1000 nM (sheet 'Samples'); n = 1.
The test system of another assay is RPS6KA6. The conditions noted are these: read-out: apparent Kd; compound concentrations:100 nM and 1000 nM (sheet 'Samples'); n = 1.
The next assay concerns RPS6KB1. The conditions noted are these: read-out: apparent Kd; compound concentrations:100 nM and 1000 nM (sheet 'Samples'); n = 1.
A further assay has as its system CDK7. The conditions noted are these: read-out: apparent Kd; compound concentrations:100 nM and 1000 nM (sheet 'Samples'); n = 1.
A further assay concerns ERCC2. The conditions noted are these: read-out: apparent Kd; compound concentrations:100 nM and 1000 nM (sheet 'Samples'); n = 1.
The test system of another assay is GSK3A. The conditions noted are these: read-out: apparent Kd; compound concentrations:100 nM and 1000 nM (sheet 'Samples'); n = 1.
For a further assay, the system named is GSK3B. The conditions noted are these: read-out: apparent Kd; compound concentrations:100 nM and 1000 nM (sheet 'Samples'); n = 1.
For the next assay, the system named is PAK6. The conditions noted are these: read-out: apparent Kd; compound concentrations:100 nM and 1000 nM (sheet 'Samples'); n = 1.
The subject of the next assay is PKN1. The conditions noted are these: read-out: apparent Kd; compound concentrations:100 nM and 1000 nM (sheet 'Samples'); n = 1.
In another assay the test system is PRKCA. The conditions noted are these: read-out: apparent Kd; compound concentrations: 100 nM and 1000 nM (sheet 'Samples'), CATDS: 0.33942301458254898; n = 1.
In another assay the test system is PRKCB. The conditions noted are these: read-out: apparent Kd; compound concentrations:100 nM and 1000 nM (sheet 'Samples'); n = 1.
The subject of a further assay is PRKCD. The conditions noted are these: read-out: apparent Kd; compound concentrations:100 nM and 1000 nM (sheet 'Samples'); n = 1.
The test system of a further assay is PRKCQ. The conditions noted are these: read-out: apparent Kd; compound concentrations:100 nM and 1000 nM (sheet 'Samples'); n = 1.
In the next assay the test system is PIM2. The conditions noted are these: read-out: apparent Kd; compound concentrations: 100 nM and 1000 nM (sheet 'Samples'), CATDS: 0.49047797816886901; n = 1.
Setting [1] is: compound concentrations:100 nM and 1000 nM (sheet 'Samples').

SMILES strings stand for the structures. Where two headings read alike, the source gives them in different places.

For the compound `Cl.Cn1c(=O)c(Oc2ccc(F)cc2F)cc2cnc(N[C@H]3CCOC3)nc21` [RO3311017-001], the potency estimated from few doses in the assay on CDKL5 (compound concentrations: 100 nM and 1000 nM (sheet 'Samples'), CATDS: 0.14258501509608601) is 1540 nM; with MAPK10, 1260 nM; in the assay with MAPK14, 19.2 nM; with MAPK9 it was 1510 nM; in the assay with MAPKAPK2, 54.5 nM.
`COc1cc2ncn(-c3cc(OCc4ccccc4C(F)(F)F)c(C(N)=O)s3)c2cc1OC` [GW843682X]: the results for the potency estimated from few doses in the assay with CDKL5 (setting [1]), in the assay on MTHFD1 and in the assay with PLK1 were 2330 nM, 1710 nM and 1400 nM, respectively.
As for `COc1cc(C)c(N(C)C(=O)CN(C)C)cc1Nc1nc(Nc2cccc(F)c2C(N)=O)c2cc[nH]c2n1` [GSK2219385_KCGS], the potency estimated from few doses in the assay on CDK6 (setting [1]) was 1850 nM.
On to `C[C@@H]1CCNC(=O)c2cc3ccc(C(=O)Nc4nc5ccccc5n4CCCN(C)C)cc3n21` [BI00645435], for which the potency estimated from few doses is 941 nM in the assay with CLK1; 931 nM with CLK4; 1000 nM in the assay on CSNK1A1; 2100 nM with DYRK1A; 2300 nM in the assay on MAP3K5; 1700 nM in the assay on MAP3K6. For the same compound, the potency estimated from few doses in the assay with NUAK1 was 110 nM; in the assay with NUAK2 it was 383 nM; with PDGFRB, 1670 nM; with PI4KB, 581 nM; in the assay on PKN2, 1760 nM; in the assay with PRKD2, 731 nM. Also, the potency estimated from few doses in the assay on PRKD3 is 1480 nM; with RPS6KA1, 529 nM; with RPS6KA6, 5.39 nM; in the assay on RPS6KB1, 106 nM.
With `CN(C)C[C@H]1CCn2c(c(C3=C(c4cn(C)c5ccccc45)C(=O)NC3=O)c3ccccc32)C1` [RO0320432-000], the potency estimated from few doses with CDK7 is 1010 nM; in the assay on ERCC2, 821 nM; with GSK3A it was 530 nM; with GSK3B, 299 nM; in the assay with PAK6, 1540 nM; in the assay on PKN1, 1400 nM. Besides, the potency estimated from few doses in the assay with PRKCA was 18.6 nM; in the assay on PRKCB, 66.4 nM; with PRKCD, 27.1 nM; with PRKCQ it was 122 nM; in the assay on RPS6KA6, 311 nM.
For `O=C(Nc1n[nH]c2cc(-c3ccccc3F)ccc12)C1CC1` [SB-733371], the potency estimated from few doses in the assay with CDK6 (compound concentrations: 100 nM and 1000 nM (sheet 'Samples'), CATDS: 0.50989905801732505) is 1670 nM; with PIM2, 1800 nM.

The values are drawn from paper PMC11062922 (Nature Chemical Biology, 2023).
